D1 mod: allosteric modulators of human D1 dopamine receptor; P21728; HEK293 D1, CRE-luciferase, dopamine EC30 potentiation; actives deviate in either direction; B-score at 10 µM; actives 5.9% (n = 58,000); AID 641;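 active = luminescence count or its row- and column-corrected plate score outside the 99.7% band of the plate's sample wells, on either side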
Target sequence (P21728 whole entry, looked up): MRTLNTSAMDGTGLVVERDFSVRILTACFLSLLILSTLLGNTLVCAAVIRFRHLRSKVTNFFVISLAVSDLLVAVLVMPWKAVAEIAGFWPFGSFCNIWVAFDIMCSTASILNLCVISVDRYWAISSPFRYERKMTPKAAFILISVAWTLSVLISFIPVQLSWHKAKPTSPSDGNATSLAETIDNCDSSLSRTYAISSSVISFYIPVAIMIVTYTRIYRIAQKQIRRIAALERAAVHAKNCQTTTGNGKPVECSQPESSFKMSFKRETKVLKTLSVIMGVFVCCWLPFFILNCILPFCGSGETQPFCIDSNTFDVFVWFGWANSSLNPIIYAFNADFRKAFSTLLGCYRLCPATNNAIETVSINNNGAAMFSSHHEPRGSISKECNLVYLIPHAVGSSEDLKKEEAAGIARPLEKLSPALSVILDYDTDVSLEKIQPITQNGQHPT
CYP2C19 activ: cytochrome P450 2C19 (human) activation | AID 1025 | recombinant CYP2C19, luciferin-H EGE luminescence; active compounds read high; 0 = fully inhibited enzyme, 1 = untreated enzyme | activation factor at 5 µM | P33261 | 96,000 tested, under 10 active;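 active = activation factor of at least 2 at 5 µM in the primary screen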;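 note: 0 = wells with 2.5 mM tranylcypromine and 1 = vehicle-only wells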
CYP2C9 act: increases human cytochrome P450 2C9 activity. P11712. recombinant CYP2C9, luciferin-H conversion, luminescence; active compounds read high; factor 1 = untreated enzyme, 0 = blocked. activation factor at 5 µM. actives 1.4% (n = 96,000);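 active = activation factor of 2 or more for CYP2C9 at a 5 µM dose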;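 note: 0 = sulfaphenazole-blocked wells and 1 = vehicle-only wells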
CYP2C19 inh: human CYP2C19 inhibition; CYP2C19 Supersomes, luciferin-H EGE luminescence, 30 min; actives 21% (n = 96,000); P33261; inhibition, % at 5 µM;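 active = CYP2C19 inhibition above a set limit at 5 µM in the primary screen, cut at about 50% in these data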;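 note: plate controls were negative control wells for no effect and 2.5 mM tranylcypromine positive control for full effect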
hDAT+cocaine: modulates human dopamine transporter uptake under cocaine; B-score at 10 µM; LLC-PK1 hDAT cells, [14C]-dopamine uptake with cocaine IC80; actives deviate in either direction; Q01959; actives 1.3% (n = 110,000);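 active = Z score or B-score, a plate-position-corrected score, falls beyond the plate's 99.7% confidence bounds, in either direction; inactive = both scores lie inside the 99.7% bounds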;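 note: scored against the spread of the other compound wells on the same plate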
CYP2C9 inh: inhibitors of human CYP2C9 | CYP2C9 Supersomes, luciferin-H conversion, luminescence | inhibition, % at 5 µM | actives 20% (n = 96,000) | AID 777;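 active = blocking of liver enzyme CYP2C9 beyond about 50% at 5 µM, limit read from the data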
Starred values were filed as active, the others as inactive. In the library only some 28% were active in any assay of this set; here they are far more common.

Results for CCCCn1c(SCc2nc3ccccc3s2)nc2cc(S(N)(=O)=O)ccc21 ?
CYP2C19 activ: 0.8; CYP2C9 act: 0.3; CYP2C19 inh: 17; hDAT+cocaine: 0.96; CYP2C9 inh: 73*

What do the screens show for `CC(C)Cc1nnc(NC(=O)CSc2nc(=O)cc(N)n2-c2ccccc2)s1`?
D1 mod: 0.049; CYP2C19 activ: 1; CYP2C9 act: 0.9; CYP2C19 inh: 3; hDAT+cocaine: 0.32; CYP2C9 inh: 12

Results for Cc1ccc(C(c2nnnn2CCc2ccccc2)N2CCSCC2)cc1 (stereo not given) ?
D1 mod: -0.26; CYP2C19 activ: 0.7; CYP2C9 act: 0.9; CYP2C19 inh: 25; CYP2C9 inh: 8

What do the screens show for `COc1ccc(/C=C(/NC(=O)c2ccccc2)C(=O)N/N=C/c2ccc3c(c2)OCO3)cc1OC`?
CYP2C19 activ: 0.6; CYP2C9 act: 0.9; CYP2C19 inh: 40; hDAT+cocaine: 0.52; CYP2C9 inh: 7

Results for C=C1CCN(CC(=O)OC)S(=O)(=O)c2ccccc21 ?
hDAT+cocaine: 0.11

What do the screens show for `Cc1ccc(-c2nnc(SCC(=O)N3CC(C)CC(C)C3)o2)cc1C` (stereo not given)?
D1 mod: -0.44; hDAT+cocaine: 0.86

Results for COc1cccc(Cn2cnc3c(NS(=O)(=O)c4cccc(Cl)c4Cl)c(C)c(C)cc32)c1 ?
CYP2C19 activ: 0.2; CYP2C9 act: 0; CYP2C19 inh: 84*; hDAT+cocaine: -0.055; CYP2C9 inh: 96*

How did COCC(N)(c1ccccc1)c1nc2ccccc2n1C (stereo not given) do in these assays?
D1 mod: -0.16; CYP2C19 activ: 0.5; CYP2C9 act: 1; CYP2C19 inh: 52*; hDAT+cocaine: -0.017; CYP2C9 inh: 2

How did CCn1c(SCC(=O)NCc2ccccc2)nnc1-c1ccccc1O do in these assays?
D1 mod: -0.96; CYP2C19 activ: 0.4; CYP2C9 act: 0.5; CYP2C19 inh: 57*; hDAT+cocaine: 0.0019; CYP2C9 inh: 52*

Results for O=C(O)COc1c(-c2ccccc2)oc2ccccc2c1=O ?
CYP2C19 activ: 0.9; CYP2C9 act: 1.1; CYP2C19 inh: 8; hDAT+cocaine: 0.69; CYP2C9 inh: -11

How did N#CC1=C(N)SC(N)=C(C#N)C1CCc1ccccc1 do in these assays?
D1 mod: -2.5; CYP2C19 activ: 0.1; CYP2C9 act: 0.1; CYP2C19 inh: 85*; hDAT+cocaine: -1.1; CYP2C9 inh: 92*

How did Cc1cc(C)c2c(=O)[nH]n(C(C)C)c2n1 do in these assays?
D1 mod: 1.3; CYP2C19 activ: 0.9; CYP2C9 act: 1.2; CYP2C19 inh: 10; hDAT+cocaine: -1.4; CYP2C9 inh: -25

What do the screens show for `CCOC(=O)CC1=C(C(=O)OCC)C(c2ccncc2)C(C#N)=C(N)O1` (stereo not given)?
D1 mod: -1.1; CYP2C19 activ: 0.2; CYP2C9 act: 0.4; CYP2C19 inh: 79*; hDAT+cocaine: -1.5; CYP2C9 inh: 59*

What do the screens show for `CCOC(=O)Nc1ccc(S(=O)(=O)NCc2ccccc2)cc1`?
D1 mod: -0.6; CYP2C19 activ: 0.8; CYP2C9 act: 0.9; CYP2C19 inh: 19; hDAT+cocaine: -0.29; CYP2C9 inh: 7

Results for CSc1ccccc1-c1nnc(-c2ccccc2)o1 ?
CYP2C19 activ: 1; CYP2C9 act: 2.4*; CYP2C19 inh: 3; hDAT+cocaine: 0.92; CYP2C9 inh: -136

What do the screens show for `CC1(C)NC(=O)N(CC(O)CNC23CC4CC(CC(C4)C2)C3)C1=O` (stereo not given)?
D1 mod: 0.99; CYP2C19 activ: 0.9; CYP2C9 act: 0.9; CYP2C19 inh: 7; hDAT+cocaine: -0.14; CYP2C9 inh: 6

What do the screens show for `Cc1ccc(-c2csc3ncnc(N4CCN(C(=O)c5ccccc5)CC4)c23)cc1`?
CYP2C19 activ: 0.3; CYP2C9 act: 0.2; CYP2C19 inh: 73*; hDAT+cocaine: 2.2; CYP2C9 inh: 79*

How did Cc1ccc(C)c(NS(=O)(=O)c2cc(C(N)=O)ccc2C)c1 do in these assays?
D1 mod: -0.93; CYP2C19 activ: 0.2; CYP2C9 act: 1; CYP2C19 inh: 76*; hDAT+cocaine: -0.83; CYP2C9 inh: 2

Results for CCC(C)NC(=O)c1ccc(CS(=O)(=O)Cc2ccc(Cl)cc2)o1 (stereo not given) ?
CYP2C19 activ: 0.3; CYP2C9 act: 0.4; CYP2C19 inh: 67*; hDAT+cocaine: -1; CYP2C9 inh: 63*

How did O=c1cc(CN2CCN(c3ccccc3F)CC2)c2cc3c(cc2o1)CCCC3 do in these assays?
CYP2C19 activ: 0.8; CYP2C9 act: 0.8; CYP2C19 inh: 16; hDAT+cocaine: -1.2; CYP2C9 inh: 19

How did c1cc(-c2noc(CCC3CCCC3)n2)ccn1 do in these assays?
CYP2C19 activ: 0; CYP2C9 act: 0; CYP2C19 inh: 99*; hDAT+cocaine: 0.73; CYP2C9 inh: 96*

How did Cc1ccc(N(CC(=O)NC2CCCCC2)C(=O)c2ccc(C)s2)cc1 do in these assays?
CYP2C19 activ: 0.7; CYP2C9 act: 0.4; CYP2C19 inh: 31; hDAT+cocaine: -0.043; CYP2C9 inh: 60*

What do the screens show for `C[C@H]1C[C@@H]2[C@H]([C@@H](O)C[C@@]3(C)[C@H]2CC[C@]3(O)C(=O)CO)[C@@]2(C)C=CC(=O)C=C12`?
D1 mod: 0.15; hDAT+cocaine: 0.97

What do the screens show for `COc1cccc(NC(=O)CN2CCN(S(=O)(=O)c3ccc(C(C)C)cc3)CC2)c1`?
D1 mod: -0.52; CYP2C19 activ: 0.1; CYP2C9 act: 0.7; CYP2C19 inh: 87*; hDAT+cocaine: 1; CYP2C9 inh: 31

How did Cc1cc(C)cc(NC(=O)c2ccc(Cn3nc(C)c(Cl)c3C)o2)c1 do in these assays?
hDAT+cocaine: 2.4

How did N#CC(C#N)=CC1=C2OC(c3ccccc3)=CC(c3ccccc3)=C2CCC1 do in these assays?
CYP2C19 activ: 0.6; CYP2C9 act: 0.2; CYP2C19 inh: 40; hDAT+cocaine: -0.96; CYP2C9 inh: 79*

What do the screens show for `O=C(N[C@H](CO)[C@H](O)c1ccc([N+](=O)[O-])cc1)C(Cl)Cl`?
hDAT+cocaine: -0.6

What do the screens show for `c1ccc2[nH]c(SN3CCOCC3)nc2c1`?
D1 mod: -0.49; CYP2C19 activ: 1.2; CYP2C9 act: 1.1; CYP2C19 inh: -17; hDAT+cocaine: 0.6; CYP2C9 inh: -12

How did O=C(NCc1ccc2c(c1)OCO2)Oc1ccccc1 do in these assays?
D1 mod: -0.21; CYP2C19 activ: 0.3; CYP2C9 act: 0.9; CYP2C19 inh: 74*; hDAT+cocaine: 0.15; CYP2C9 inh: 13

What do the screens show for `COc1ccc(NC(=O)c2cccnc2)c(OC)c1`?
D1 mod: -0.21; CYP2C19 activ: 0.7; CYP2C9 act: 0.9; CYP2C19 inh: 35; hDAT+cocaine: -1.1; CYP2C9 inh: 14

Screening results from PubChem BioAssay.
